Screens as filed in PubChem.
Most compounds without a hit are left out; they make up all but 12% or so of the library.
BAZ2B inh: blocks human BAZ2B; 4.4% of 360,000 active; AID 504333; Q9UIF8; Potency, µM (top dose mostly 114 µM), for inactives: at the top dose activity change, negative = inhibition, hits mostly inhibitors; AlphaScreen BAZ2B-H3K14Ac peptide displacement; also: % is scaled to controls: 0 for no effect and ±100 for the full control effect; nearly all actives have a fitted effect of over 60% in size
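AlphaScreen displacement of biotin-H3(5-23)K14Ac peptide (50 nM final) from BAZ2B (50 nM final) in PBS pH 7.4, 0.01% Tween-20; complex preformed 30 min RT, then compounds (top 110 uM) 30 min RT, beads 20 min dark.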
Sfp PPTase inh: Sfp phosphopantetheinyl transferase inhibition. Potency, µM, without a hit: largest response in the series, negative = inhibition, most hits filed as inhibitors. 3.5% of 310,000 active. AID 1490. Biochemical Sfp PPTase activity, qHTS;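 also: the enzyme is Sfp with the accession as filed and its product quenches rhodamine fluorescence; 0% = enzyme reaction without inhibitor and -100% = no enzyme wells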
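Fluorescence-quenching assay with 15 nM Sfp, 5 uM rhodamine-CoA and 12.5 uM BHQ-2-labelled ybbR peptide in pH 7.6 Hepes/MgCl2 buffer. Enzyme was pre-incubated with compound for 15 min at room temperature. Rate was taken from the 30-min fluorescence change (525/598 nm).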
L3MBTL1 inh: inhibitors of human L3MBTL1 | Potency, µM (titrated, usually from 57.1 µM), inactives show at the highest dose activity, negative = inhibition, most hits filed as inhibitors | AlphaScreen L3MBTL1–H3K9me1 peptide binding | 0.66% of 230,000 active | AID 485360 | Q9Y468; also: % is scaled to controls: 0 for no effect and ±100 for the full control effect; nearly all actives have a fitted effect of over 60% in size
Target sequence (Q9Y468 whole entry, looked up): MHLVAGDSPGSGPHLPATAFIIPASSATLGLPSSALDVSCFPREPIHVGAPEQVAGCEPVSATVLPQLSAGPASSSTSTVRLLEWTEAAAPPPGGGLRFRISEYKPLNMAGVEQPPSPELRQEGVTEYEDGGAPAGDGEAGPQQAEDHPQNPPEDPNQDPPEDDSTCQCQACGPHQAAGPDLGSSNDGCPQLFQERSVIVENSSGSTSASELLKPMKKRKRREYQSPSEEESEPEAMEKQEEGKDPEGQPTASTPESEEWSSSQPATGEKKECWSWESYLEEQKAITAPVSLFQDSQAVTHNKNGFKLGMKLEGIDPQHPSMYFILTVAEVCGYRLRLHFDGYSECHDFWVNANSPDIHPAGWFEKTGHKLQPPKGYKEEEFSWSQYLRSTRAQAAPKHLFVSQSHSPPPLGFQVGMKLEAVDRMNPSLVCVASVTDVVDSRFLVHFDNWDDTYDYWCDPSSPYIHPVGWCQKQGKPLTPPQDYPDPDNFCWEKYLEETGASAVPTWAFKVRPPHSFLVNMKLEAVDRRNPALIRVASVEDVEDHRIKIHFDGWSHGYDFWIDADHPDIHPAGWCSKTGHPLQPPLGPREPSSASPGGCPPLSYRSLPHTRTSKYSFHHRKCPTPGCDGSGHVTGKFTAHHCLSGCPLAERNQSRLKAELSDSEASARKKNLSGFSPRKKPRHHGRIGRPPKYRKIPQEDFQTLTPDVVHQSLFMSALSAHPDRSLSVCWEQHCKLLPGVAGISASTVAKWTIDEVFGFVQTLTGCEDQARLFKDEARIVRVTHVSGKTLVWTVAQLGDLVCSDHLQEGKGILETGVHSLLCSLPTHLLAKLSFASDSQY
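First, the protein-peptide complex forms for 30 min at room temperature (L3MBTL1 50 nM, biotinylated H3K9me1 peptide 75 nM). Next, compounds are pin-transferred and incubated 30 min. Finally, AlphaScreen beads are added and read after 30 min.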
JMJD2A Tudor: blocks the human JMJD2A Tudor domain. O75164. AlphaScreen JMJD2A-Tudor / H3K4me3 peptide binding. Potency, µM (titrated, usually from 114 µM), without a hit: at the highest dose activity change, negative = inhibition, actives largely listed as inhibitors. 4.4% of 390,000 active. AID 504339; also: % is scaled to controls: 0 for no effect and ±100 for the full control effect; nearly all actives have a fitted effect of over 50% in size
HP1b binding inh: HP1-beta chromodomain-methylated histone interaction inhibition | P83916 | AlphaScreen HP1-beta / biotin-H3K9me3 peptide binding | Potency, µM (titrated, usually from 114 µM), for inactives: at the highest dose activity change, negative = inhibition, actives largely listed as inhibitors | 0.56% of 390,000 active | AID 540317; also: nearly all actives have a fitted effect of over 70% in size
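HP1-beta protein (50 nM final) preincubated 30 min at room temperature with biotinylated H3(1-18)K9me3 peptide (50 nM) in PBS pH 7.4, 0.01% Tween-20, then compound added for 30 min. AlphaScreen streptavidin donor/nickel chelate acceptor beads (10 ug/mL final), 30 min dark, luminescence read.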
G9a inh: inhibitors of human histone lysine methyltransferase G9a; Q96KQ7; G9a H3K9 monomethylation, AlphaScreen, 2 h; Potency, µM (series often up to 102 µM), for inactives: top-dose activity, negative = inhibition, hits mostly inhibitors; 8.8% of 350,000 active; also: % is scaled to controls: 0 for no effect and ±100 for the full control effect; nearly all actives have a fitted effect of over 75% in size
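Step 1: enzyme (final 20 nM) with compound, 15 min RT. Step 2: substrate peptide 500 nM and SAM 20 uM, 2 h RT. Step 3: anti-H3K9me1 antibody and AlphaScreen beads, 10 min, then plate read.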
Numbers without * were called inactive; [ ] = another dose, or the depositor's remark. Calls follow the shape of the dose curve; as a rule, active = well fitted curve in the direction sought with a large enough effect; inconclusive = small, poorly fitted or top-dose-only effect, or another doubt; inactive = no such curve, though single readings can be large; an effect the other way counts as inactive or inconclusive. Potency is read from the fitted curve at half-maximal effect.

What do the screens show for `CCOc1cc(/C=C2/N=C(C)C(C(=O)OC)=C2O)ccc1O`?
BAZ2B inh: -10%; Sfp PPTase inh: -4%; L3MBTL1 inh: -6%; JMJD2A Tudor: -13%; HP1b binding inh: 6%; G9a inh: 45µM*

How did COc1ccccc1-c1cc2nc(C)c(CCC(=O)NCCc3ccc(SC)cc3)c(C)n2n1 do in these assays?
BAZ2B inh: -12%; JMJD2A Tudor: -20%; HP1b binding inh: 19%; G9a inh: -10%[59 µM]

How did COc1ccc(Cl)cc1S(=O)(=O)N(C)CC(=O)NCc1ccc2c(c1)OCO2 do in these assays?
BAZ2B inh: -1%; Sfp PPTase inh: 15%; JMJD2A Tudor: -1%; HP1b binding inh: 20%; G9a inh: 3%

How did COc1cccc(=O)c2c(C)n(CC(=O)c3ccccc3)c(C)c12 do in these assays?
BAZ2B inh: inconclusive; Sfp PPTase inh: 45µM*; L3MBTL1 inh: inconclusive; JMJD2A Tudor: -34%; HP1b binding inh: -5%; G9a inh: inconclusive

How did S=c1[nH]nc(COc2ccccc2)n1-c1ccc(Cl)cc1 do in these assays?
JMJD2A Tudor: -29%; HP1b binding inh: 22%

Results for O=C(NC(=S)N1CCCc2ccccc21)c1ccc(Cl)cc1 ?
BAZ2B inh: -10%; Sfp PPTase inh: 22µM*; L3MBTL1 inh: -11%; JMJD2A Tudor: inconclusive; HP1b binding inh: -7%; G9a inh: inconclusive

Results for Fc1ccccc1Nc1nc2c(s1)CCc1ccccc1-2 ?
BAZ2B inh: inconclusive; Sfp PPTase inh: 3.2µM*; L3MBTL1 inh: -8%; G9a inh: 6.3µM*

How did CC(C)c1c(C(=O)N/N=C2\CCc3ccccc32)nnn1-c1nonc1N do in these assays?
BAZ2B inh: -5%; Sfp PPTase inh: 10%; JMJD2A Tudor: -7%; HP1b binding inh: 40%; G9a inh: 29%

How did Cc1ccc(N/N=C(\C#N)C(N)=S)cc1C do in these assays?
BAZ2B inh: 45µM*; Sfp PPTase inh: 56µM*; L3MBTL1 inh: 3%; JMJD2A Tudor: inconclusive; HP1b binding inh: -18%; G9a inh: 2.8µM*

What do the screens show for `CCOc1ccc(N(CC)S(=O)(=O)c2cc(Br)cc3c2N(C(C)=O)C(C)C3)cc1` (stereo unspecified)?
BAZ2B inh: -23%; JMJD2A Tudor: -25%; HP1b binding inh: 4%; G9a inh: 1.4µM*

How did O=C(CSc1nnc(-c2ccncc2)o1)N1CCCC1 do in these assays?
BAZ2B inh: -4%; Sfp PPTase inh: 14%; L3MBTL1 inh: 33%; JMJD2A Tudor: 3%; HP1b binding inh: 30%; G9a inh: -6%

How did N#CC1=C(S)N(c2ccc(F)cc2)C(c2ccco2)NC1=O (stereo unspecified) do in these assays?
BAZ2B inh: -27%; Sfp PPTase inh: 22µM*; L3MBTL1 inh: 6%; JMJD2A Tudor: -20%; HP1b binding inh: -7%; G9a inh: 8.9µM*

Results for CCOC(=O)c1cc2c(C)n(-c3ccc(OCC)cc3)c(C)c2ccc1=O ?
BAZ2B inh: 50µM*; Sfp PPTase inh: 79µM*; L3MBTL1 inh: -8%; JMJD2A Tudor: inconclusive; HP1b binding inh: inconclusive

How did CSCCC(NC(=O)c1cc(C)oc1C)C(=O)O (stereo unspecified) do in these assays?
BAZ2B inh: 3%; Sfp PPTase inh: -24%; JMJD2A Tudor: 6%; HP1b binding inh: 36%; G9a inh: 32µM*

How did CC(C)C(NS(=O)(=O)c1cccc2nsnc12)C(=O)NC1CCCCC1C (stereo unspecified) do in these assays?
BAZ2B inh: -2%; Sfp PPTase inh: 14%; JMJD2A Tudor: -11%; HP1b binding inh: 31%; G9a inh: 19%

What do the screens show for `N#CN=c1snc(-c2ccccc2Cl)n1-c1ccccc1Cl`?
JMJD2A Tudor: -9%[57.1 µM]; HP1b binding inh: 5%[57 µM]

How did CC(NC(=O)Cc1ccc(NC(=O)N2CCCCc3ccccc32)cc1)c1ccccc1 (stereo unspecified) do in these assays?
BAZ2B inh: -14%; JMJD2A Tudor: -26%; HP1b binding inh: 0%; G9a inh: 9%[59 µM]

Results for CCCCc1ccc(Nc2nc(CCC)cc(=O)[nH]2)cc1 ?
BAZ2B inh: 11%; Sfp PPTase inh: 14%; L3MBTL1 inh: 3%; JMJD2A Tudor: -18%; HP1b binding inh: 16%; G9a inh: 2%[59 µM]

How did Cc1cc(C)cc(NC(=S)NCc2ccc3[nH]c4c(c3c2)CCCC4)c1 do in these assays?
BAZ2B inh: 32µM*; Sfp PPTase inh: 3%; L3MBTL1 inh: -29%; JMJD2A Tudor: 50µM*; HP1b binding inh: inconclusive; G9a inh: inconclusive

Results for Cc1ccc(-c2[nH]nc(N)c2N=Nc2ccccc2C)cc1 ?
BAZ2B inh: inconclusive; Sfp PPTase inh: 10%; L3MBTL1 inh: inconclusive; JMJD2A Tudor: 25µM*; HP1b binding inh: inconclusive; G9a inh: inconclusive

How did CC(C)(C)c1ccc(C(=O)NCCNC(=O)c2ccco2)cc1 do in these assays?
BAZ2B inh: 2%; Sfp PPTase inh: -7%; JMJD2A Tudor: 5%; HP1b binding inh: 15%; G9a inh: 23%

How did O=C(NC(=S)Nc1ccccc1Br)c1ccc2c(c1)OCO2 do in these assays?
BAZ2B inh: -18%; Sfp PPTase inh: -1%; JMJD2A Tudor: -8%; HP1b binding inh: 12%; G9a inh: 0%

How did CC(=O)Nc1ccc(Nc2nc(C)c([N+](=O)[O-])c(Nc3ccccc3)n2)cc1 do in these assays?
BAZ2B inh: -35%; Sfp PPTase inh: -4%; L3MBTL1 inh: -10%; JMJD2A Tudor: -15%; HP1b binding inh: 9%; G9a inh: inconclusive

What do the screens show for `CCOC(=O)C1=C(O)/C(=C/c2ccc(OCC(=O)O)c(OCC)c2)SC1=Nc1ccc(C)cc1`?
BAZ2B inh: -28%; Sfp PPTase inh: -3%; L3MBTL1 inh: -14%; JMJD2A Tudor: -31%; HP1b binding inh: 24%; G9a inh: 45µM*

How did Cc1nnc2ccc(-c3ccc(NC(=O)c4ccc(Cl)nc4)cc3)nn12 do in these assays?
BAZ2B inh: -35%; Sfp PPTase inh: 12%; L3MBTL1 inh: 1%; G9a inh: 79µM*

What do the screens show for `NCCC[C@@H](CC(=O)N[C@@H]1CCCC[C@H]1C(=O)N[C@H](CC(=O)N[C@@H](CCC(=O)O)CC(=O)O)Cc1c[nH]c2ccccc12)NC(=O)C[C@H](Cc1c[nH]c2ccccc12)NC(=O)[C@@H]1CCCC[C@H]1N`?
Sfp PPTase inh: -23%

What do the screens show for `O=C(NC1CCCCC1)C1CCCN1C(=O)Nc1ccccc1` (stereo unspecified)?
BAZ2B inh: 2%; Sfp PPTase inh: 11%; JMJD2A Tudor: -8%; HP1b binding inh: 21%; G9a inh: 9%

How did O=[N+]([O-])c1cccc(CN2CCC(Cc3ccccc3)CC2)c1 do in these assays?
BAZ2B inh: 50µM*; Sfp PPTase inh: 0%; L3MBTL1 inh: -8%; JMJD2A Tudor: 1.6µM*; HP1b binding inh: inconclusive; G9a inh: 35µM*
